Source: PubChem BioAssay (National Center for Advancing Translational Sciences (NCATS))
SMN2 splice up – increases expression of the SMN2 splice variant; Potency, µM (titrated, usually from 46.1 µM), most hits filed as activators; hit rate 2.8% among 210,000; HEK293 SMN2-luciferase splicing reporter, luminescence, 30-36 h; further: nearly all actives have a fitted effect of over 55% in size
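qHTS luciferase splicing reporter: luminescence rises when SMN2 exon 7 is included in transfected HEK293 cells. Compound exposure lasted 30-36 h at 37C, with 4.5 mM final sodium butyrate as control, followed by a ONE-Glo read.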
FLuc counter – firefly luciferase modulation, counter-screen for miR-21 project. P08659. hit rate 6.9% among 360,000. Potency, µM (top dose mostly 57.5 µM), most hits filed as inhibitors. purified FLuc, Km substrates, luminescence inhibition. AID 588342; further: nearly all actives have a fitted effect of over 55% in size
Target sequence (P08659 whole entry, looked up): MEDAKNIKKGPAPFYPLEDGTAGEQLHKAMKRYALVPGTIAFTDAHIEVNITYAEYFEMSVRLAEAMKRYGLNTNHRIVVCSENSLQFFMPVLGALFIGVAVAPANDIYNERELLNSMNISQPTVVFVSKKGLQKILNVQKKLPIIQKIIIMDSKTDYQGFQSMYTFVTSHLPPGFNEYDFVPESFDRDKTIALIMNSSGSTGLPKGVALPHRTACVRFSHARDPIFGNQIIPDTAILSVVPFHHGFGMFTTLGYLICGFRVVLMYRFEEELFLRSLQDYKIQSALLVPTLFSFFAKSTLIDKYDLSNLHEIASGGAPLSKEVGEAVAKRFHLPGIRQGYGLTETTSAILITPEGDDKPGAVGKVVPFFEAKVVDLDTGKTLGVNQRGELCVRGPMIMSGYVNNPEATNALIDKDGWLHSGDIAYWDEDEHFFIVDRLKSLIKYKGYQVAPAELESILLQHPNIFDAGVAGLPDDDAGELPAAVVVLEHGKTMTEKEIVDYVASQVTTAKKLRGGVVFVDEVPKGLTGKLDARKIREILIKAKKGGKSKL
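Purified P. pyralis luciferase, 10 nM final, with Km-level 10 uM D-luciferin and 10 uM ATP in 50 mM Tris acetate pH 7.5, 10 mM Mg acetate, 0.01% Tween-20, 0.05% BSA; 6-point qHTS titration about 60 µM downward; luminescence read.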
p53 reactivator – mutant p53 re-activation in reporter cells; H1299 p53-A138V BP100-luciferase reporter, luminescence, 24 h; Potency, µM (doses to about 92.2 µM), actives largely listed as activators; hit rate 0.063% among 320,000; further: nearly all actives have a fitted effect of over 45% in size
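p53-null H1299 cells stably carrying temperature-sensitive p53-A138V and a BP100-luciferase reporter were pinned with compounds (4-point, 1:5 series) and held 24 hrs at 37 deg C. Luminescence was read 10 min after detection reagent.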
NPC1 promoter act – NPC1 promoter activation. Huh7 NPC1 promoter luciferase reporter, 24 h. Potency, µM (series often up to 9.22 µM), hits mostly activators. hit rate 2.4% among 320,000. AID 485313; further: nearly all actives have a fitted effect of over 60% in size
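Stable NPC1-promoter luciferase Huh7 line; cpd (DMSO) 24 h, 37 °C, 5% CO2; Amplite luciferase reagent 10 min RT; luminescence readout. qHTS format.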
Rab9 prom act – Rab9 promoter activation | Huh7 Rab9 promoter-luciferase reporter, luminescence, 24 h | hit rate 2.8% among 320,000 | Potency, µM (highest dose often 9.22 µM), usual class: activators; further: nearly all actives have a fitted effect of over 60% in size
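Luminescence from Amplite-detected luciferase (10 minutes, ambient) reports Rab9 promoter activation. Before that, stable Rab9-luciferase Huh7 cells (1500/well, reduced-serum OP-MEM I plus 10% FBS) were exposed to compound for 24 hours at 37C.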
ELG1 genotox – inducers of genotoxicity in HEK293T ELG1-luciferase cells; HEK293T ELG1-luciferase reporter, luminescence, 16 h; Potency, µM (doses to about 46 µM), actives largely listed as activators; hit rate 1.3% among 330,000; further: nearly all actives have a fitted effect of over 60% in size
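Step 1: seed 2,000 HEK293T ELG1-luciferase cells per well. Step 2: add compound or DMSO, incubate 16 hr at 37 °C. Step 3: ONE-Glo, 30 min at room temperature, read luminescence.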
Numbers stand for hits; - = inactive; ? = inconclusive; . = no result given; [ ] = another dose, or the depositor's remark. Rows were chosen to be rich in hits. Some 7.4% of all compounds tested hit in one or more screens of this group. The call rests on the fitted dose curve; in most records, active means well fitted curve in the direction sought with a large enough effect; inconclusive means small, poorly fitted or top-dose-only effect, or another doubt; inactive means no such curve, though single readings can be large; an effect the other way counts as inactive or inconclusive.

SMILES | SMN2 splice up | FLuc counter | p53 reactivator | NPC1 promoter act | Rab9 prom act | ELG1 genotox
CCc1nnc(NS(=O)(=O)c2ccc(N/C=C/C(=O)c3ccc(OC)cc3)cc2)s1 | . | 21.3µM | - | - | - | ?
COc1ccc(NC(=O)CN(C)C(=O)c2cc3c(s2)CCC(C)C3)cc1 (stereo not given) | . | 15µM | - | - | - | -
COc1ccc(NC(=O)N2CCc3ccccc32)cc1 | 3.16µM | 1.69µM | ? | 0.631µM | 0.398µM | ?
CC(=O)c1ccc(NC(=O)CC2Sc3ccccc3NC2=O)cc1 (stereo not given) | - | - | . | . | . | .
O=C(CSc1nnnn1-c1ccccc1)c1ccco1 | - | 16.9µM | - | ? | ? | ?
O=C(NCCCCc1ccccc1)c1ccccc1F | . | ? | - | - | - | -
Cc1nc2cc(Nc3nnc(-c4ccccc4)c4ccccc34)ccc2n1C | . | 0.67µM | ? | 3.5µM | ? | ?
COc1ccccc1-c1nnc2n(CCc3ccccc3)c(=O)c3ccccc3n12 | . | - | . | . | . | .
COc1ccc(-c2nc(Cn3c(SCc4ccc(C)cc4)nc4cccnc43)c(C)o2)cc1OC | . | 6.01µM | . | . | . | .
COC(=O)c1cnn(-c2ccccc2)c1N | . | - | - | - | - | -
COc1ccc(-c2cc(C(=O)N3CCN(c4ccccc4)CC3)no2)cc1 | ? | 6.7µM | ? | 2.8µM | ? | ?
N#Cc1c(-n2ncnc2-c2cccc(Br)c2)sc2c1CCCCC2 | - | 3.38µM | . | . | . | .
COc1cc2ccccc2cc1C(=O)Nc1nccs1 | . | 8.49µM | - | 3.16µM | ? | -
Cc1ccc(CNC(=O)C(Cc2ccccc2)NS(=O)(=O)c2ccc(Br)s2)cc1 (stereo not given) | - | - | - | - | - | -
CC(=O)c1cc2c(cc1NC(=O)c1ccc(C)cc1)OCCO2 | . | 5.36µM | - | - | - | -
Cc1cccc(NC(=S)N/N=C/c2ccc(Cl)c([N+](=O)[O-])c2)c1 | - | - | - | - | - | -
FC(F)(F)c1cc(CO[C@H]2CCCN[C@H]2c2ccccc2)cc(C(F)(F)F)c1 | - | . | . | . | . | .
ClC/C=C/CCl | - | . | . | . | . | .
CCOc1ccccc1NC(=O)Nc1ccc(Cl)cc1 | - | 21µM | ? | ? | - | -
CCCC(=O)OCC(=O)Nc1ccc2[nH]c(=O)[nH]c2c1 | - | - | - | - | - | -
CCOC(=O)c1sc(NC(=O)c2cccnc2)nc1C | - | 15µM | - | - | - | ?
C/C(=N\NC(=O)COc1ccc(C(C)(C)C)cc1)c1cc2ccccc2o1 | 17.8µM | 0.301µM | ? | 2.82µM | 3.55µM | -
C=CCN(C)NC(=S)Nc1ccccc1 | - | - | - | - | - | -
COc1ccc(-c2cn3nc(N4CCCC(C(=O)Nc5ccc(Cl)cc5C)C4)sc3n2)cc1 (stereo not given) | . | - | . | . | . | .
Cc1cc(NC(=O)CSc2nnc(-c3ccccc3F)n2C)no1 | . | - | - | - | - | -
SMILES | SMN2 splice up | FLuc counter | p53 reactivator | NPC1 promoter act | Rab9 prom act | ELG1 genotox
CCCOc1ccc(OCCSc2ncccn2)cc1 | 16µM | 6.7µM | ? | 3.2µM | 4µM | 10µM
COc1ccc(NC(=O)c2ccco2)cc1NC(=O)c1cc2ccccc2o1 | . | - | - | - | - | -
CCOC(=O)C1CCN(C(=O)CCc2c(C)nc3cc(-c4ccccc4)nn3c2C)CC1 | - | ? | - | - | - | -
CNC(=O)C1CCC(Cn2c(=O)c3sccc3n(CC(=O)NCc3ccc(C)cc3)c2=O)CC1 (stereo not given) | . | - | . | . | . | .
N/C(=N\OC(=O)c1ccc2ccccc2c1)c1ccncc1 | . | 1.9µM | - | 1.3µM | 1.4µM | 4.6µM
CCOC(=O)c1sc(Nc2ccc(C)cc2C)nc1C | - | ? | - | - | - | -
Cc1nc(C)c(C(=O)OC(C)C(=O)Nc2ccc(F)cc2)s1 (stereo not given) | . | . | - | - | - | -
CCc1ccc(NC(=O)CN2C(=O)C(=O)c3ccccc32)cc1 | - | - | . | . | . | .
O=C(CC(Nc1ccccc1Cl)C(=O)O)c1ccccc1 (stereo not given) | - | 4.78µM | ? | - | - | 2.91µM
Cc1nc2ncccn2c1-c1csc(NCc2ccco2)n1 | - | - | - | - | - | -
Cc1ccccc1CCNC(=O)c1ccc2c(c1)c(C)c(C)n2Cc1ccccc1 | . | - | . | . | . | .
Cc1ccc(Cn2ncc(Cl)c(Cl)c2=O)cc1 | ? | - | - | - | - | -
COC(=O)c1c(NC(=O)c2ccccc2C(=O)O)sc2c1CCC2 | . | - | . | - | - | -
O=C(NC(=S)Nc1ccccc1O)c1ccc(Cl)cc1Cl | - | 19µM | ? | ? | ? | ?
CCCSCCCNC(=O)C1CCN(C(=O)c2cc3sccc3n2C)CC1 | - | - | . | . | . | .
C[C@@H]1[C@H](C)CC[C@@]2(C(=O)O[C@H]3O[C@@H](CO[C@H]4O[C@@H](CO)[C@@H](O[C@H]5O[C@@H](C)[C@@H](O)[C@@H](O)[C@@H]5O)[C@@H](O)[C@@H]4O)[C@@H](O)[C@@H](O)[C@@H]3O)CC[C@]3(C)C(=CC[C@H]4[C@@]5(C)C[C@@H](O)[C@@H](O)[C@](C)(CO)[C@@H]5CC[C@@]43C)[C@@H]12 | - | . | . | . | . | .
O=C(c1ccc(Cl)cc1)c1cnc2ccccn12 | - | 9.5µM | ? | 3.2µM | 2.5µM | 12µM
Cc1cc(C(=O)COC(=O)c2ccc(O)cc2)c(C)n1-c1ccccc1F | - | 2.4µM | - | ? | ? | ?
CCOC(=O)c1cccc(NC(=O)c2sc3nc[nH]c(=O)c3c2C)c1 | . | 15µM | . | . | . | .
Cc1ccc(-c2cc(C(=O)N3CCCC3)no2)cc1 | 0.89µM | 0.76µM | . | ? | ? | 0.23µM
O=C(NC1CCCCCC1)c1cccc(N2CCCC2=O)c1 | 7.08µM | 15.1µM | - | 3.55µM | 2.24µM | ?
CCOc1ccc(NC(=O)Nc2ccc3c(c2)nc(C)n3C)cc1 | . | ? | - | - | - | -
CCC(=O)c1ccc(/C=C/c2nc3ccccc3n2C)o1 | 3.16µM | 3.38µM | - | 0.501µM | 0.316µM | -
CCCN(C(=O)CSc1n[nH]c(-c2ccc(OC)cc2)n1)c1c(N)n(Cc2ccccc2)c(=O)[nH]c1=O | . | 10.7µM | - | - | - | -
N/C(=N\OC(=O)c1ccc(Cl)cc1[N+](=O)[O-])c1ccccn1 | . | 3.4µM | - | ? | ? | 21µM
SMILES | SMN2 splice up | FLuc counter | p53 reactivator | NPC1 promoter act | Rab9 prom act | ELG1 genotox
O=C(COc1ccc(Cl)cc1)Nc1ccccc1Cl | . | 17µM | ? | - | - | ?
CCCNc1nc(C)cc(-c2cc(-c3ccc(Cl)cc3)on2)n1 | . | - | - | - | - | -
C[C@@]1(CCOCc2ccccc2)NC(=O)NC1=O | -[9.22 µM] | . | . | . | . | .
CCc1ccc(CNC(=O)c2sc3ncnc(N(C)C4CCCCC4)c3c2C)cc1 | . | - | . | . | . | .
O=C(NCC1CCCO1)c1nn2cccnc2c1Cl (stereo not given) | 22.4µM | - | - | - | - | ?
N#Cc1c(NC(=O)CCCC(=O)O)sc2c1CCCCC2 | 1.3µM | 2.1µM | - | ? | ? | ?
COc1ccc(-n2nc(C(=O)NCC(=O)N3CCCCCC3)c3ccccc3c2=O)c(OC)c1 | . | 2.4µM | ? | - | - | ?
CCS(=O)(=O)N1Cc2ccccc2CC1C(=O)Nc1nc2ccccc2[nH]1 (stereo not given) | ? | 15µM | - | - | - | ?
COc1cc(OC)cc(-c2nc(-c3cccs3)no2)c1 | - | 11µM | - | ? | ? | -
